From PubChem BioAssay
Active and inactive are the calls of the source.

Assays:
Albumin (Bos taurus) = Albumin (Bos taurus) (UniProt P02769); test: compounds binding labelled BSA control protein – biochemical, small-molecule microarray, Alexa647 label, 635/667 nm fluorescence, artefact control for SMM control protein annotation, profiling panel (AID 1118); conditions: BSA-A647 binding, fluorescence 635 nm, higher = more signal;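 also: score merges 667 nm emission intensity and signal-to-noise per printed compound spot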
[1] = probe aXIP binding to arrayed compounds – biochemical, NeuroSMM set, 635/667 nm fluorescence, primary screen (AID 1119); conditions: small-molecule microarray, higher = more signal, called active from +8 up or from −8 down;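 also: probe is the protein aXip251-270 applied at 1 µg/mL to compound-printed slides; binding of probe to printed compounds measured as 667 nm fluorescence plus signal to noise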
[2] = probe aNOTCH3 binding on compound microarray – biochemical, small-molecule microarray, 635/667 nm fluorescence, primary screen (AID 1120); conditions: higher = more signal;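 also: probe is a biotin-tagged antibody raised against NOTCH3 rather than NOTCH3 protein; score merges spot fluorescence near 667 nm with spot signal to noise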
[3] = probe aNOTCH2 binding on compound microarray – biochemical, small-molecule microarray, 635/667 nm fluorescence, primary screen (AID 1121); conditions: higher = more signal;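 also: score merges feature fluorescence read at 667 nm with its signal to noise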
[4] = target: Carbonic anhydrase 2 (Homo sapiens) (UniProt P00918); test: compounds binding carbonic anhydrase 2 – biochemical, small-molecule microarray, Alexa647-labelled CAII, profiling panel (AID 1122); conditions: CAII-A647 binding fluorescence, higher = more signal
[5] = COS7 lysate on small-molecule microarray, probe aHis, 635 nm (AID 1123); conditions: COS7 cell lysate, fluorescence, higher = more signal;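 also: z-score combines 667nm fluorescence intensity with signal-to-noise per printed compound spot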
[6] = probe aLAP1 signal on lysate-treated microarray – cell lysate, small-molecule microarray, COS7 lysate, primary screen (AID 1124); conditions: probe aLAP1, fluorescence, higher = more signal;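 also: lysate comes from COS7 cells expressing LAP1 and is applied at 0.3 µg/mL; score merges spot fluorescence near 667 nm with signal-to-noise over triplicate slides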
Sam68 (KHDRBS1) = test: compounds binding KHDRBS1 protein – biochemical, small-molecule microarray, 635 nm fluorescence, primary screen (AID 1125); conditions: higher = more signal;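 also: score merges 667 nm channel intensity with signal to noise over triplicate slides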
[7] = test system: Chordin-like protein 2 (CHRDL2); test: compounds binding chordin-like 2 – biochemical, small-molecule microarray, 635 nm fluorescence, primary screen (AID 1126); conditions: fluorescence 635 nm, higher = more signal;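 also: printed compound slides probed with Chrdl2 protein at 4 µg/mL for 1 h at 4 C; score merges 667 nm emission intensity with signal to noise over three replicate slides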
[8] = target: Concanavalin-A (Canavalia ensiformis) (UniProt P02866); test: compounds binding concanavalin A lectin – biochemical, small-molecule microarray, Alexa647 label, 635 nm, artefact control for SMM control protein annotation, primary screen (AID 1127); conditions: ConA-A647 binding fluorescence, higher = more signal;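 also: z combines 667 nm emission intensity with signal-to-noise across three replicate slides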
[9] = compounds binding Alexa647 anti-His antibody – biochemical, small-molecule microarray, 635 nm fluorescence, artefact control for SMM control protein annotation, primary screen (AID 1128); conditions: higher = more signal;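 also: score merges feature fluorescence with signal-to-noise for each printed compound spot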
[10] = test system: Human papillomavirus type 1a E7 protein (residues 1-88); test: HPV1a E7 small-molecule binders, primary screen, biochemical, small-molecule microarray, residues 1-88, 635 nm (AID 1129); conditions: small-molecule microarray binding, fluorescence 635 nm; higher = more signal
[11] = target: Focal adhesion kinase 1 (Homo sapiens) (UniProt Q05397); test: PTK2 protein binding on printed compound slides – biochemical, small-molecule microarray, 635/667 nm fluorescence, BSA, DTT, primary screen (AID 1130); conditions: 635 nm fluorescence, higher = more signal;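 also: composite of spot emission at 667 nm and signal to noise over triplicate slides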
[12] = test system: Fibrinogen (Alexa647-labelled); test: Alexa647-fibrinogen binding to printed small molecules – biochemical, small-molecule microarray, 635/667 nm fluorescence, artefact control for SMM control-protein annotation, profiling panel (AID 1131); conditions: fibrinogen-A647 binding fluorescence, higher = more signal;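 also: z-score merges 667 nm fluorescence with per-spot signal-to-noise over triplicate slides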
[13] = target: Follistatin (Homo sapiens) (UniProt P19883); test: FST protein binding to printed compounds – biochemical, small-molecule microarray, 635/667 nm fluorescence, primary screen (AID 1132); conditions: 635 nm fluorescence, higher = more signal
[14] = target: Fibroblast growth factor 2 (Homo sapiens) (UniProt P09038); test: basic fibroblast growth factor binding to printed compounds – biochemical, small-molecule microarray, 635/667 nm fluorescence, primary screen (AID 1133); conditions: FGF2, fluorescence 635/667, higher = more signal
[15] = JC-1 mitochondrial potential readout, lung cancer cells – cell-based, A549, JC-1 fluorescence, basal, 24 h, 100 nL, profiling panel (AID 1138); conditions: higher = more signal;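 also: A549 lung adenocarcinoma cells under basal conditions with no added stimulus; test concentration not given here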
Lefty1 = Lefty1 protein binding to printed compounds – biochemical, small-molecule microarray, 635/667 nm fluorescence, primary screen (AID 1139); conditions: fluorescence 635/667, higher = more signal
[16] = test system: wheat germ agglutinin (Triticum aestivum), Alexa647-labelled; test: Alexa647-WGA lectin binding to printed small molecules – biochemical, small-molecule microarray, 635/667 nm fluorescence, artefact control for SMM control-protein annotation, profiling panel (AID 1140); conditions: WGA-A647 binding, 635 nm fluorescence, higher = more signal;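 also: score merges 667 nm feature emission with signal to noise over triplicate slides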
[17] = target: Luciferin 4-monooxygenase (Photinus pyralis) (UniProt P08659); test: inhibition of purified Photinus pyralis luciferase – biochemical, luminescence, purified enzyme, 2006 set, primary screen (AID 1141); conditions: purified firefly luciferase, SteadyGlo luminescence, 30 min; higher = more signal, called active from +8 up or from −8 down;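 also: cell-free assay with purified firefly luciferase at 100 ng per well in PBS; test concentration not given here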
Chain of Luciferin 4-monooxygenase (Photinus pyralis) (P08659 whole entry, looked up): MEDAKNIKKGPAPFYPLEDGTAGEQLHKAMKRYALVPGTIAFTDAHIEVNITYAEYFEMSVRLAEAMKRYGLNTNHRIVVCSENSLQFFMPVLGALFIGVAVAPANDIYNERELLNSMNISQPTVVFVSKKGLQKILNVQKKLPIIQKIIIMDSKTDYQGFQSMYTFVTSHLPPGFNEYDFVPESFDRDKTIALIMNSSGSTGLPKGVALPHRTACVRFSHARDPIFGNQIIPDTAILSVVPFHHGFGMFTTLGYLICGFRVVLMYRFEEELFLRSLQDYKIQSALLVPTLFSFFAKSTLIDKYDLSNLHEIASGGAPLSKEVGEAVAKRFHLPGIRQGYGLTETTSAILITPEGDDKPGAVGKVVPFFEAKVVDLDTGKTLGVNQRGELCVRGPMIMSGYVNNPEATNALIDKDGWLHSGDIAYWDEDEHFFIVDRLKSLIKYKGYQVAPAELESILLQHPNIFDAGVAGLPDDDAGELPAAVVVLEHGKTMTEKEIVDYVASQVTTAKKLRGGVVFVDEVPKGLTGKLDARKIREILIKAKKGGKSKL

Chain of Albumin (Bos taurus) (P02769 whole entry, looked up): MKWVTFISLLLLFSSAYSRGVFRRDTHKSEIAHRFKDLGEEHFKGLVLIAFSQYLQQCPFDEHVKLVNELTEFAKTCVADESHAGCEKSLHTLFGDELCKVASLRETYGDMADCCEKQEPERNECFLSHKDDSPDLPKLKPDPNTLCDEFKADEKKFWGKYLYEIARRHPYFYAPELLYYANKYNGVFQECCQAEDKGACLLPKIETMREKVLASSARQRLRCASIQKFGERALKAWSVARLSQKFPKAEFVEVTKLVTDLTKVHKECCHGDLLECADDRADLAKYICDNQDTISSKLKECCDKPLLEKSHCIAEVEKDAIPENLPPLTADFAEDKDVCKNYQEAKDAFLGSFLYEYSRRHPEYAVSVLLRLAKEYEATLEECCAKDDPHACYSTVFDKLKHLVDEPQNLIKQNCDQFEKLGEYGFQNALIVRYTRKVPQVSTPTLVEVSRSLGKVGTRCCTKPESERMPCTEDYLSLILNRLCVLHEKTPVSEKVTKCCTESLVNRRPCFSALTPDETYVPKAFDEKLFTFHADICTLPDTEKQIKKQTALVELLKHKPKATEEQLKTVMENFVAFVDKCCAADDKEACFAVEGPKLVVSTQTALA
Chain of Concanavalin-A (Canavalia ensiformis) (P02866 whole entry, looked up): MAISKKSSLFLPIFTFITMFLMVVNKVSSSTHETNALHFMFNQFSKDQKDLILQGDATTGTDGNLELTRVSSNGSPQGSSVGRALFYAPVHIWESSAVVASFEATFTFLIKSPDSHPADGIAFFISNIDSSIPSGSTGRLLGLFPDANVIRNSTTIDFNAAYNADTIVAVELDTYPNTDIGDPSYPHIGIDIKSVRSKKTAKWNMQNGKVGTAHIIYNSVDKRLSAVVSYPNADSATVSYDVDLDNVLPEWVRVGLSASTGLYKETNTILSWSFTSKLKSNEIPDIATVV
Chain of Follistatin (Homo sapiens) (P19883 whole entry, looked up): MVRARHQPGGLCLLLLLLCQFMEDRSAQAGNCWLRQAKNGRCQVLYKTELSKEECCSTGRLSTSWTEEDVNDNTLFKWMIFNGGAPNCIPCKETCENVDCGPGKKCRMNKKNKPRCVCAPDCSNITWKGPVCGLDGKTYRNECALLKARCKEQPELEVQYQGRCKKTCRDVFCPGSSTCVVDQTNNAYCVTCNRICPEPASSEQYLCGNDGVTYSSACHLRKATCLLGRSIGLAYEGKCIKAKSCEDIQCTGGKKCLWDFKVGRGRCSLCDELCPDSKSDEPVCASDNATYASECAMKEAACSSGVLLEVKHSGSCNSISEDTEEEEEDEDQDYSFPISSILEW
Chain of Fibroblast growth factor 2 (Homo sapiens) (P09038 whole entry, looked up): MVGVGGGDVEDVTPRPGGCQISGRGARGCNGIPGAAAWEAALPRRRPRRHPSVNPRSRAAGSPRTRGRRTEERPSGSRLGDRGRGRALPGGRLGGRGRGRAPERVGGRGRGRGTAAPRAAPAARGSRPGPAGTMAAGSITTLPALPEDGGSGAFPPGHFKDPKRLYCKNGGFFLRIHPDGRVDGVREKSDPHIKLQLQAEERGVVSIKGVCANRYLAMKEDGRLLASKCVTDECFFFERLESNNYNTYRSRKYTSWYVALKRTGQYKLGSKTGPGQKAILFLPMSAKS
Chain of Focal adhesion kinase 1 (Homo sapiens) (Q05397 whole entry, looked up): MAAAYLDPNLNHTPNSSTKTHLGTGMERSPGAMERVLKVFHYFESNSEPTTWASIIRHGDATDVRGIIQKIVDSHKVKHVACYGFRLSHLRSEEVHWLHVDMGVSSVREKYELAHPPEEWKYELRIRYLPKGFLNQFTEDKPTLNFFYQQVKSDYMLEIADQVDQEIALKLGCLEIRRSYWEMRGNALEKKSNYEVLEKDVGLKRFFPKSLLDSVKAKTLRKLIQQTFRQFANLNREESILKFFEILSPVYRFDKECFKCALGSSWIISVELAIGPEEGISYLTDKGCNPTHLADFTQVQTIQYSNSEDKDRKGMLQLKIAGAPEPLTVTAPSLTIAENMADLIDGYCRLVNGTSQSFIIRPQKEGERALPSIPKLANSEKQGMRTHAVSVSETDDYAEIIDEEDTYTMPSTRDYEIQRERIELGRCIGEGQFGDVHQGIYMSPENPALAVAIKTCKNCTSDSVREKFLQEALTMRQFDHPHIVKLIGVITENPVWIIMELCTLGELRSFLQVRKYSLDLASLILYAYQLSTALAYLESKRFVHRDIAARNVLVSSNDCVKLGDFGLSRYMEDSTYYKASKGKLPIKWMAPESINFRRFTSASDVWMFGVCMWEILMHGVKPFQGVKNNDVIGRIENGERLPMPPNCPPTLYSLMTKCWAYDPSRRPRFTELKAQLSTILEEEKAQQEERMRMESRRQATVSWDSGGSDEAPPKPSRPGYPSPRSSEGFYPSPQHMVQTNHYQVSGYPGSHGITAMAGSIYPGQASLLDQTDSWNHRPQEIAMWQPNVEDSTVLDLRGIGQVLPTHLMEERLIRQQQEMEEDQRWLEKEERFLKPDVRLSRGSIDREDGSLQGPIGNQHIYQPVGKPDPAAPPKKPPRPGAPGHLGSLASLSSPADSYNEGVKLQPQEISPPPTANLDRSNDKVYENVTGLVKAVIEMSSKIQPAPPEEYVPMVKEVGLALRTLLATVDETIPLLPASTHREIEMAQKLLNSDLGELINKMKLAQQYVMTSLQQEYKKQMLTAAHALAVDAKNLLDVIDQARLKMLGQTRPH

Compound	composite z-score (Albumin (Bos taurus))	composite Z-score [1]	composite z-score [2]	composite z-score [3]	composite z-score [4]	composite z-score [5]	composite z-score [6]	composite z-score (Sam68 (KHDRBS1))	composite z-score [7]	composite z-score [8]	composite z-score [9]	composite z-score [10]	composite z-score [11]	composite z-score [12]	composite z-score [13]	composite z-score [14]	z-score [15]	composite z-score (Lefty1)	composite z-score [16]	z-score [17]
COC(=O)[C@@H]1CC[C@H](C)[C@@H](c2ccc(Br)cc2)N1	-0.109	1.22 (inactive)	0.086	0.0037	0.665	0.878	-0.243	-1.39	0.322	-0.197	0.426	-1.3	1.38	0.102	-0.291	-0.21	0.0492	-0.04	-0.197	-0.464 (inactive)
C=CC[C@@H]1C=C[C@H](ON=C[C@@H](NS(=O)(=O)c2ccc(C)cc2)[C@H](C)C=CCC(=O)OC)[C@@H](CO)O1	0.766	0.819 (inactive)	0.0232	-0.0393	-0.277	-0.327	0.0555	-0.483	0.487	-1.58	1.34	-0.205	-0.0954	-0.193	0.774	0.349	-0.0376	0.625	0.511	1.18 (inactive)
CC(CCN1CCc2nc(-c3ccccc3)c(-c3ccccc3)cc2C1)=NO[C@@H](C)c1cc(-c2c(C)cc(C)cc2C)no1	0.554	0.0956 (inactive)	-0.0918	-0.164	0.0148	0.157	-0.0375	-0.0575	-0.583	0.613	0.962	-0.444	-0.228	0.496	-0.289	-0.44	0.281	-0.0591	0.493	0.618 (inactive)
O=C1[C@H]2[C@H]3[C@H](O)[C@H](O)CC(=NO[C@@H]4O[C@H](CO)[C@@H](O)[C@H](O)[C@H]4O)[C@H]3CC[C@H]2C(=O)N1c1ccc(F)cc1F	-0.168	-0.463 (inactive)	0.196	-0.177	-0.556	-0.258	0.0482	1.07	-0.819	-1.06	-1.26	-0.162	0.633	0.192	-1.22	0.502	-0.352	-0.152	-0.052	1.42 (inactive)
CC(C)=NOC[C@@H](O)[C@H]1O[C@@H]2OC(C)(C)O[C@@H]2[C@H]1O	0.255	0.559 (inactive)	-0.349	-0.273	-0.0402	1.85	0.116	0.968	0.537	0.929	-0.0333	0.491	0.17	0.0104	0.464	0.57	0.225	0.507	0.0212	-0.394 (inactive)
CCOC(=O)NN=C1C[C@@H](O)[C@@H](O)[C@@H]2[C@@H]3C(=O)N(c4ccc(F)cc4F)C(=O)[C@@H]3CC[C@H]12	0.123	-0.623 (inactive)	-0.0879	-0.107	-0.0212	0.0971	0.0173	0.108	0.529	0.0692	0.142	0.301	-0.0292	0.233	0.515	0.577	-0.778	0.449	0.161	1.18 (inactive)
CC(C)=CCCC(C)=CCON=C1[C@H]2CCn3c(=O)n(-c4ccccc4)c(=O)n3[C@H]2[C@H](O)[C@@H]2O[C@H]12	0.271	0.0213 (inactive)	0.185	-0.14	0.464	1.18	0.353	1.22	1.02	0.763	0.645	1.14	0.274	0.712	1.19	0.765	0.334	0.808	0.505	-0.416 (inactive)
CN1CCc2nc(-c3ccccc3)c(-c3ccccc3)cc2C1	0.0013	-0.341 (inactive)	-0.0343	-0.115	-0.132	-0.0596	-0.247	-0.23	0.58	0.486	0.532	0.26	0.163	0.547	0.397	0.325	0.0181	0.256	-0.0097	-0.133 (inactive)
CCN1C(=O)[C@H]2[C@H]3[C@H](O)[C@H](O)CC(=NO[C@@H]4O[C@H](CO)[C@@H](O)[C@H](O)[C@H]4O)[C@H]3CC[C@H]2C1=O	-0.0203	0.121 (inactive)	-0.0783	-0.148	-0.0497	-0.0296	0.212	-0.305	0.43	0.634	0.0595	0.512	0.026	0.16	0.442	0.922	-0.8	0.467	0.0622	0.217 (inactive)
C#CCCCON=C1C[C@@H](O)[C@@H](O)[C@@H]2[C@@H]3C(=O)N(C[C@@H]4CCCO4)C(=O)[C@@H]3CC[C@@H]12	0.211	-0.294 (inactive)	-0.047	-0.0614	0.406	0.31	0.221	0.254	0.264	0.842	0.265	0.439	-0.14	0.527	0.378	0.222	0.441	0.554	0.553	-0.106 (inactive)
CON=C(C)CCN1CCc2nc(-c3ccccc3)c(-c3ccccc3)cc2C1	0.633	0.837 (inactive)	-0.132	-0.0829	-0.153	-0.556	0.0881	-0.303	0.258	1.13	-0.634	-0.545	-0.414	0.838	0.944	0.344	2.9	0.686	0.801	0.326 (inactive)
COC(=O)C1=C(C)N(Cc2ccccc2)C2=C3C(=O)OCC[C@@H]3[C@@](O)(C(=O)OC)C(=O)N2[C@@H]1c1ccccc1	-0.0298	-0.135 (inactive)	0.0182	-0.14	-0.085	0.132	-0.186	-0.0394	0.487	0.325	0.0356	0.0787	0.19	0.332	0.384	0.402	1.48	0.836	0.0974	-0.653 (inactive)
CCCNC(=O)OC[C@H]1O[C@H](CCON=C[C@@H](NS(=O)(=O)c2ccc(C)cc2)[C@H](C)C=CCC(=O)OC)C=C[C@@H]1Oc1ccc(OC)cc1	-0.413	-0.385 (inactive)	0.0961	-0.0158	-0.437	-0.192	-0.0407	0.0713	0.16	-1.46	-0.114	0.136	0.459	0.0865	-0.0546	-0.102	0.188	0.0275	0.391	-0.21 (inactive)
CCc1cc2c(nc1CC)CCN(CCC(C)=NO[C@@H]1O[C@H](COC(C)=O)[C@@H](OC(C)=O)[C@H](OC(C)=O)[C@H]1OC(C)=O)C2	0.314	-0.0798 (inactive)	0.105	-0.0527	0.0275	1.34	0.388	1.32	0.922	0.571	0.0815	0.286	0.0487	0.816	1.03	0.559	-0.766	1.42	0.167	1.03 (inactive)
CCN(CC)CC(O)CN1CCCCc2nc(C)c(C)cc21 (stereo not given)	0.401	-0.336 (inactive)	0.0026	-0.195	0.367	0.243	-0.072	0.334	0.468	0.363	1	0.546	-0.0492	0.0982	0.355	0.639	1.09	0.516	0.944	-1.12 (inactive)
C[C@@H]1CC[C@H]2C(=O)O[C@@H](CN=[N+]=[N-])CN2[C@H]1c1ccc(Br)cc1	0.677	-0.283 (inactive)	-0.0343	-0.0287	0.236	1.02	0.373	1.12	0.526	1.07	2.89	1.15	0.694	0.952	0.515	0.376	0.285	0.506	0.829	-1.59 (inactive)
